nsP2pro inh: CHIKV nsP2 protease inhibition, primary qHTS | Potency, µM (highest dose often 24.9 µM), usual class: inhibitors | FRET peptide cleavage, nsP2pro, fluorescence 1 h | 31,000 compounds, 1.1% hits | Q8JUX6; also: nearly all actives have a fitted effect of over 60% in size
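FRET cleavage of 2.5 uM peptide 2 by 150 nM CHIKV protease domain at pH 8.0 (Tris, Tween 20). Compounds at 7 concentrations (up to 25 uM) preincubated 15 min. Fluorescence read after 1 h at room temperature.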
nsP2 cell sec: cell-based CHIKV nsP2 protease inhibition, secondary; shares compounds with nsP2pro inh; cell-based CHIKV nsP2 protease reporter assay; Potency, µM (highest dose often 51.1 µM), most hits filed as inhibitors; 450 compounds, 10% hits; AID 1964100; also: nearly all actives have a fitted effect of over 70% in size
CHIKV NSP2 FL: inhibits full-length CHIKV NSP2 enzyme | shares compounds with nsP2pro inh | Full-length CHIKV NSP2 protease enzymatic counterscreen | Potency, µM (titrated, usually from 50.7 µM), usual class: inhibitors | 410 compounds, 39% hits | AID 1964101; also: nearly all actives have a fitted effect of over 65% in size
Furin counterscr: inhibits human furin in a CHIKV nsP2 protease selectivity counterscreen. shares compounds with nsP2pro inh. Recombinant human furin enzymatic counterscreen, fluorogenic substrate. Potency, µM (highest dose often 50.6 µM), actives largely listed as inhibitors. 410 compounds, 6% hits
NS23 peptide cs: nsP2pro inhibition on native NS2/3 peptide substrate; shares compounds with nsP2pro inh; Purified CHIKV nsP2 protease, endogenous NS2/3 peptide cleavage; Potency, µM (top dose mostly 51 µM), most hits filed as inhibitors; 410 compounds, 34% hits; also: nearly all actives have a fitted effect of over 55% in size
Papain cs: inhibits papain in a CHIKV nsP2 protease selectivity counterscreen | Potency, µM (series often up to 51 µM), usual class: inhibitors | purified papain protease activity, enzymatic inhibition | AID 1964104 | 410 compounds, 5% hits | shares compounds with nsP2pro inh
nsP2pro confirm: CHIKV nsP2 protease inhibition, confirmatory qHTS; Potency, µM (highest dose often 25.5 µM), most hits filed as inhibitors; 410 compounds, 43% hits; AID 1964105; CHIKV nsP2 protease enzymatic activity, qHTS; shares compounds with nsP2pro inh; also: nearly all actives have a fitted effect of over 75% in size
HCV NS3 counter: inhibits HCV NS3/4A protease in an nsP2pro selectivity counterscreen; shares compounds with nsP2pro inh; HCV NS3/4A protease biochemical counterscreen; Potency, µM (highest dose often 50.9 µM), hits mostly inhibitors; 410 compounds, 20% hits; also: nearly all actives have a fitted effect of over 55% in size
A number is an active result; - = inactive; ? = inconclusive; . = not tested or not shown. This excerpt belongs to a sample that is enriched for hits. Calls follow the shape of the full dose curve.

SMILES	nsP2pro inh	others
CC(=O)NCC1CN(C(=O)NCc2ccc(OC(F)(F)F)cc2)CC12CCCCC2 (stereo not given)	-
O=C(c1ccncc1)N1CC2CCC(C1)N2Cc1ccc(-c2cccs2)cc1	-
Cc1ccc(NCCN(C)CCNc2ccnc3cc(Cl)ccc23)c2c(=O)c3ccccc3sc12	-
Cc1cc(-c2nnc3n2CCCCC3)c(C)n1-c1cccc(C(F)(F)F)c1	-
Cc1ccc(-c2cc3n(n2)CCCN(C(=O)CCc2cc(Cl)no2)C3)o1	8.9µM	nsP2 cell sec=-;CHIKV NSP2 FL=-;Furin counterscr=-;NS23 peptide cs=?;Papain cs=-;nsP2pro confirm=?;HCV NS3 counter=-
COC(=O)[C@H](O)[C@H]1C(C)(C)[C@H](OC(C)=O)[C@@]2(O)C(=O)[C@]1(C)C1CC[C@]3(C)C(CC(=O)O[C@H]3c3ccoc3)[C@]13O[C@@H]32 (stereo not given in full)	?	nsP2 cell sec=-;CHIKV NSP2 FL=?;Furin counterscr=-;NS23 peptide cs=-;Papain cs=-;nsP2pro confirm=-;HCV NS3 counter=?
COCCOC(=O)N1CCN(S(=O)(=O)c2cc(F)c(Oc3ccc(Cl)cc3)c(F)c2)C(C(=O)NO)C1 (stereo not given)	-
COCCC1(N(C)C)CCN(C(=O)c2ccnn2C)CC1	-
Cc1cccc(C(=O)Nc2ccc(N3CC=C(c4ccccc4C)CC3)c(C(=O)O)c2)c1	9.53µM	nsP2 cell sec=-;CHIKV NSP2 FL=2.06µM;Furin counterscr=?;NS23 peptide cs=7.3µM;Papain cs=-;nsP2pro confirm=5.04µM;HCV NS3 counter=1.63µM
CCCCCCCC(=O)O	-
CC[C@H](C)C(=O)O[C@H]1C[C@@H](C)C=C2C=C[C@H](C)[C@H](CC[C@@H]3C[C@@H](O)CC(=O)O3)[C@H]21	-
COc1ccc(C(=O)N2CCOC3(CCN(C(=O)CCN)CC3)C2)cc1	-
COc1ccc(CNS(=O)(=O)c2cc(-c3[nH]ncc3C(=O)N3CCCC3)oc2C)cc1	7.1µM	nsP2 cell sec=-;CHIKV NSP2 FL=?;Furin counterscr=-;NS23 peptide cs=-;Papain cs=-;nsP2pro confirm=-;HCV NS3 counter=?
COc1ccc(CN(Cc2ccccc2)C(=O)c2ccccc2O)cc1	-
Cn1c(CN2CCN3C(=O)NC[C@H]3C2)nc2ccccc21	-
N#Cc1ccc(-c2ccc(CNc3ccc(N4CCOCC4)cc3)cn2)cc1	-
COc1ccc(NC(=O)CNS(=O)(=O)c2cccs2)c(OC)c1	-
COc1ccc(CNS(=O)(=O)c2cc3c(cc2C)N(C)CCO3)cc1	-
Cc1nc2ncnn2c(C)c1CCC(=O)N1C[C@@H](N)C[C@H]1C(=O)NC(C)C	-
O=C(Nc1ccc2c(c1)CCN(Cc1ncn[nH]1)C2)c1ccccc1-c1ccc(C(F)(F)F)cc1	-
O=C1c2cccc(O)c2C(=O)c2c(O)cc(CO)cc21	?	nsP2 cell sec=-;CHIKV NSP2 FL=-;Furin counterscr=-;NS23 peptide cs=-;Papain cs=-;nsP2pro confirm=-;HCV NS3 counter=-
O=C(O)c1cc(-c2ccc(/C=C3\SC(=S)N(Cc4ccccc4)C3=O)o2)ccc1Cl	?	nsP2 cell sec=-;CHIKV NSP2 FL=-;Furin counterscr=-;NS23 peptide cs=-;Papain cs=?;nsP2pro confirm=-;HCV NS3 counter=-
COc1cccc(CN2C(=O)CCCCC2C(=O)NCCc2c[nH]c3ccc(OC)cc23)c1 (stereo not given)	-
O=C(NCc1ccccc1)c1cn(C2CNC2)nn1	-
Nc1nc(O)c(C2=C3C(=Nc4ccccc43)C(=O)NCC2)[nH]1	?	nsP2 cell sec=-;CHIKV NSP2 FL=-;Furin counterscr=-;NS23 peptide cs=-;Papain cs=-;nsP2pro confirm=-;HCV NS3 counter=-
SMILES	nsP2pro inh	others
Cc1cccc(-n2cnc3cc(C(=O)NC4CCCCC4)ccc32)c1	-
O=C1c2ccccc2NC(c2ccc(-c3ccc(C(F)(F)F)cc3)o2)N1O (stereo not given)	10µM	nsP2 cell sec=20.6µM;CHIKV NSP2 FL=-;Furin counterscr=-;NS23 peptide cs=-;Papain cs=-;nsP2pro confirm=-;HCV NS3 counter=-
Nc1c(-c2ccccc2)nc(Cl)c2c(O)n[nH]c(=O)c12	9.9µM	nsP2 cell sec=-;CHIKV NSP2 FL=-;Furin counterscr=-;NS23 peptide cs=-;Papain cs=-;nsP2pro confirm=-;HCV NS3 counter=-
CCCCc1ccc(-c2ccc(=O)n(CC(=O)NCCc3ccccc3)n2)cc1	-
Cc1onc(-c2c(F)cccc2Cl)c1C(=O)N[C@@H]1C(=O)N2[C@@H]1SC(C)(C)[C@H]2C(=O)O	-
COc1cc(NS(=O)(=O)c2cccc([N+](=O)[O-])c2)c2ncccc2c1	-
COc1ccc(NC(=O)CCN2CCN(c3cccc(Cl)c3)CC2)cc1	-
COc1ccc(CN(C(=O)COc2ccccc2OC)C2CCS(=O)(=O)C2)cc1 (stereo not given)	-
Cc1ccccc1C(=O)Nc1ccc(NC(=O)c2cccs2)cc1	-
Cc1ccc(S(=O)(=O)Nc2cc([N+](=O)[O-])ccc2C(=O)Nc2nc(-c3ccccc3)cs2)cc1	-
Oc1ccc(NCc2ccccc2OCc2ccccc2F)cc1	8.9µM	nsP2 cell sec=?;CHIKV NSP2 FL=23µM;Furin counterscr=-;NS23 peptide cs=21µM;Papain cs=-;nsP2pro confirm=?;HCV NS3 counter=?
O=C(Nc1ccc(F)c(F)c1)Nc1nnc(-c2ccncc2)s1	-
CCC(=O)O[C@H]1CC[C@H]2[C@@H]3CC[C@H]4CC(=O)[C@H](C)C[C@]4(C)[C@H]3CC[C@]12C	-
CCC(C)C(=O)OC1CCC=C2C=CC(C)C(CCC3CC(O)CC(=O)O3)C21 (stereo not given)	?	nsP2 cell sec=-;CHIKV NSP2 FL=-;Furin counterscr=-;NS23 peptide cs=-;Papain cs=-;nsP2pro confirm=-;HCV NS3 counter=-
CCCCC(=O)N(Cc1ccc(-c2ccccc2-c2nnn[nH]2)cc1)[C@H](C(=O)O)C(C)C (tested in a mixture with another compound)	-
NC1CCCCN(Cc2ccc(Cl)c(F)c2)C1 (stereo not given)	-
C=C1[C@@H]2CC[C@@]3(C)[C@H](c4ccoc4)OC(=O)C[C@]13O[C@H]1CC(=O)C(C)(C)[C@H](C(O)C(=O)OC)[C@]12C (stereo not given in full)	-
C=C(C=O)[C@]1(O)C[C@@]2(C)C(=CC1=O)C=C[C@H](OC(=O)/C=C/C=C/[C@H](C)CC)[C@@H]2C	-
O=C(NC1CCCC1)C1c2ccccc2CC(=O)N1Cc1ccccc1 (stereo not given)	-
CC(=O)NCC(=O)N1[C@@H]2CC[C@H]1c1ccc(Nc3ncc(C(F)(F)F)c(NC4CCC4)n3)cc12	.	nsP2 cell sec=-;CHIKV NSP2 FL=?;Furin counterscr=-;NS23 peptide cs=-;Papain cs=?;nsP2pro confirm=?;HCV NS3 counter=-
COC(=O)C#Cc1ccc([N+](=O)[O-])cc1	0.99µM	nsP2 cell sec=?;CHIKV NSP2 FL=1.2µM;Furin counterscr=-;NS23 peptide cs=2.9µM;Papain cs=-;nsP2pro confirm=0.56µM;HCV NS3 counter=-
Cc1cc(NS(=O)(=O)c2ccc(NC(=O)Cc3ccc(C)c(C)c3)cc2)no1	-
